Sm TGR inh: blocks Schistosoma mansoni thioredoxin glutathione reductase. purified TGR, DTNB reduction, TNB absorbance 405 nm. hit rate 3% among 360,000. Q962Y6. AID 485364. Potency, µM (series often up to 114 µM), hits mostly inhibitors; note: nearly all actives have a fitted effect of over 60% in size
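TGR 20 nM + NADPH 100 uM (dispensed conc.), cpd preinc 15 min RT; start with NADPH (500 uM addition) then DTNB (15 mM addition). Kinetic TNB absorbance, 405 nm filter. Four-parameter Hill fit across titration.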
Cycloheximide cs: counter-screen hit for Shiga toxin inhibitors, cycloheximide | cell reporter, cycloheximide protein synthesis inhibition counterscreen | max response, % | hit rate 12% among 300,000; in the data active = max response mostly above about 13%, no sharp cut-off; inactive = mostly below about 14%; note: read at 38.3 µM for the half of the compounds with a filed dose
Giardia FBPA inh: blocks Giardia fructose-bisphosphate aldolase activity | A8B2U2 | purified Giardia FBPA | Potency, µM (highest dose often 59.6 µM), most hits filed as inhibitors | hit rate 0.71% among 290,000 | AID 2451; note: nearly all actives have a fitted effect of over 55% in size
Target sequence (A8B2U2 whole entry, looked up): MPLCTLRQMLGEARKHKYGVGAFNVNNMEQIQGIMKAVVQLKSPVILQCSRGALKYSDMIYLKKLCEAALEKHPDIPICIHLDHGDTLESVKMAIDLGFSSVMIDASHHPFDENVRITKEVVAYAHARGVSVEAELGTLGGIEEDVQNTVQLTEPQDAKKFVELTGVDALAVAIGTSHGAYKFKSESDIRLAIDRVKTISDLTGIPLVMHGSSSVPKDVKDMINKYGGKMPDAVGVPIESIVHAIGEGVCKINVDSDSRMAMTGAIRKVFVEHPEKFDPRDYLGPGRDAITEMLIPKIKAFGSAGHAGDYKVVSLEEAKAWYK
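40 nM FBPA preincubated 10 min at RT with compound (up to 57.5 uM final), then substrate plus GAPDH/TPI/NAD/arsenate coupling and diaphorase/resazurin added. Fluorescence read after 20 min at RT, 525/598 nm.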
LmPK inhibitor: inhibitors of Leishmania mexicana pyruvate kinase; purified LmPK, Kinase-Glo ATP luminescence, 1 h; hit rate 0.37% among 290,000; Potency, µM (top dose mostly 57.5 µM), usual class: inhibitors
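Screened at intermediate enzyme activity to detect both inhibitors and activators: LmPK at 0.1 nM, with a 0.5 nM enzyme column as activation reference. PEP 0.5 mM, ADP 0.1 mM; ATP detected by luminescence after 1 h.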
TbPYK inhibitor: T. brucei pyruvate kinase inhibition. Q57TT1. TbPYK enzyme, Kinase-Glo Plus ATP luminescence, 45 min. Potency, µM (doses to about 76.8 µM), hits mostly inhibitors. hit rate 0.12% among 410,000. AID 624173; note: nearly all actives have a fitted effect of over 50% in size
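Screened from lowest to highest concentration, compounds were pinned into TbPYK/substrate mixtures, and ADP (130 uM final) was added. Plates sat at room temperature for 45 min prior to Kinase-Glo Plus detection by luminescence.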
Shiga toxin inh: Shiga toxin inhibition. Vero cells, Shiga toxin protein synthesis inhibition reporter. inhibition, % at 38.7 µM. hit rate 9.2% among 290,000; in the data active = inhibition mostly above about 28%, no sharp cut-off; inactive = mostly below about 43%
Large screens that a line does not name were inactive. This is one part of a sample in which hits are shown more often than they occur. Unless noted, calls come from the whole dose curve; as a rule, active = well fitted curve in the direction sought with a large enough effect; inconclusive = small, poorly fitted or top-dose-only effect, or another doubt; inactive = no such curve, though single readings can be large; an effect the other way counts as inactive or inconclusive.

COC(=O)CCCn1c(C)cc(C(=O)CCl)c1C	Sm TGR inh 7.9µM
COc1ccc(/C=C/C(=O)NC2=NCCS2)cc1OC	Cycloheximide cs 37.8, Shiga toxin inh 69.7
C#CCOCCOCCOCCNc1nc(N2CCN(C(=O)[C@H](CCC(=O)O)n3cc(C(N)Cc4ccc(O)cc4)nn3)CC2)nc(N2CCN(C(=O)[C@H](CCC(=O)O)n3cc(C(N)[C@H](C)CC)nn3)CC2)n1 (stereo not given in full)	Sm TGR inh inconclusive
Cc1cc2oc(=O)c(CC(=O)O)c(C)c2c2occ(-c3ccc(F)cc3)c12	none (no result: Cycloheximide cs, Giardia FBPA inh, LmPK inhibitor, Shiga toxin inh)
Cc1ccc2c(C)c(C)c(=O)n(C)c2c1	none (no result: Sm TGR inh, Cycloheximide cs, Giardia FBPA inh, LmPK inhibitor, Shiga toxin inh)
C=CCNC(=O)/C=C/c1c(F)cccc1Cl	Cycloheximide cs 29, Shiga toxin inh 57
C/C(CC(=O)Nc1cccc2c1CCCC2)=N\NC(=O)c1cccc2ccccc12	none
CC(C)(C)c1ccc(-c2ncccc2O)cc1	Cycloheximide cs 32, Shiga toxin inh 69
O=C(NC(c1ccc(Cl)cc1)c1cnccn1)C1CCN(CCCOc2ccccc2)CC1 (stereo not given)	none (no result: Sm TGR inh, Cycloheximide cs, Giardia FBPA inh, LmPK inhibitor, Shiga toxin inh)
O=C(Nc1ccc2c(c1)OCCO2)c1cc2sccc2n1Cc1ccc(F)cc1	Cycloheximide cs 31.2, Shiga toxin inh 65.4
O=C(/C=C/c1c(F)cccc1Cl)Nc1ncccn1	Cycloheximide cs 57, Shiga toxin inh 61
COc1ccc(C(=O)Nc2ccc(Cn3ccnc3)cc2)cc1OC	Cycloheximide cs 13, Shiga toxin inh 21
O=C(NCc1ccc2[nH]c3c(c2c1)CCCC3)N1CCOCC1	Sm TGR inh 35µM, Giardia FBPA inh inconclusive (no result: TbPYK inhibitor)
S=C1c2ccccc2CN1c1ccccc1	Cycloheximide cs 60, Shiga toxin inh 75
COc1ccc(C)c2sc(=NC(=O)C(C)C)n(C)c12	none
O=C(/C=C/c1ccc(Cl)cc1)NCCCN1CCOCC1	none
CCCCOC(=O)Nc1cccc(Cl)c1C	Cycloheximide cs 22, Shiga toxin inh 87
Cc1cs/c(=N\N=C\c2ccccc2)n1Cc1ccco1	Cycloheximide cs 23
O=C1c2ccc(-c3ccc(F)cc3OCc3ccccc3)cc2S(=O)(=O)c2cccc(C(=O)N3CCN(c4ncc(Br)cn4)CC3)c21	none (no result: Sm TGR inh, Cycloheximide cs, Giardia FBPA inh, LmPK inhibitor, Shiga toxin inh)
COc1cc(O)c(C(=O)O)c(O)c1	none (no result: Sm TGR inh, Cycloheximide cs, LmPK inhibitor, TbPYK inhibitor, Shiga toxin inh)
CCn1cc(Cl)c(C(=O)Nc2ccc3c(c2)OCCO3)n1	Cycloheximide cs 44, LmPK inhibitor inconclusive, Shiga toxin inh 168
COc1cc(C2c3c(oc4ccccc4c3=O)C(=O)N2c2ccccn2)cc(OC)c1OC (stereo not given)	none (no result: Cycloheximide cs, Giardia FBPA inh, LmPK inhibitor, Shiga toxin inh)
O=C(NC1CC(=O)N(c2cccc(F)c2)C1)C1CCCC1 (stereo not given)	none (no result: Cycloheximide cs, Giardia FBPA inh, LmPK inhibitor, Shiga toxin inh)
Cc1ccc(NC(=O)c2oc3c(c2C)C(=O)CC(C)(C)C3)cc1	none
Nc1nnc(SCC(=O)c2cccc([N+](=O)[O-])c2)s1	none
CC(=O)CCc1oc2ccc(C)cc2c1-c1ccc(C)o1	Sm TGR inh 25µM
CCC(=O)N=c1sc2c(OC)ccc(OC)c2n1C	none (no result: Sm TGR inh, Cycloheximide cs, Giardia FBPA inh, LmPK inhibitor, Shiga toxin inh)
O=C(Nc1ccc(Cl)c(Cl)c1)c1ccc2c(c1)OCO2	Cycloheximide cs 42, Shiga toxin inh 98
Cc1cc(NC(=O)C(=O)c2cn(C)c3ccccc23)no1	Cycloheximide cs 18
C/C(CC(=O)Nc1cccc2c1CCCC2)=N\NC(=O)c1ccccc1N	Cycloheximide cs 31, Shiga toxin inh 116
CN1CCc2nc(SCC(=O)Nc3ccc(Cl)cc3)c(C#N)cc2C1	none (no result: Sm TGR inh, Cycloheximide cs, Giardia FBPA inh, LmPK inhibitor, Shiga toxin inh)
CN(Cc1c(F)cccc1Cl)C(=O)c1ccc2ccccc2n1	none
Cc1cccc(C)c1NC(=O)CN1C(=O)c2ccccc2Sc2ncccc21	none (no result: Cycloheximide cs, Giardia FBPA inh, LmPK inhibitor, Shiga toxin inh)
Cc1ccccc1CSc1nnc(C)n1N	none
O=C(c1ccccc1)[C@@H]1O[C@H]1c1ccc(-c2ccccc2)cc1	none (no result: Sm TGR inh, Cycloheximide cs, LmPK inhibitor, TbPYK inhibitor, Shiga toxin inh)
COc1ccccc1CN1CC(C(=O)N2CCCCO2)CCC1=O (stereo not given)	Cycloheximide cs 31, Shiga toxin inh 71 (no result: Giardia FBPA inh)
COc1ccc2c(c1)c(=O)c(C(=O)c1ccc(Cl)cc1)cn2CC(=O)Nc1ccc2c(c1)OCCO2	none (no result: Cycloheximide cs, Giardia FBPA inh, LmPK inhibitor, Shiga toxin inh)

Screening data (PubChem)
